HT1080-NT tox – qHTS for induction of synthetic lethality in tumor cells producing 2HG: qHTS for the HT-1080-NT fibrosarcoma cell line. HT-1080-NT fibrosarcoma viability, CellTiter-Glo ATP luminescence, 48 h. AID 686970, 2013. Potency, µM (series often up to 46.1 µM), for the others: at the highest dose activity, negative = less viability, hits mostly cytotoxic. hit rate 1.6% among 360,000;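 further: NT is the 2HG producing partner of a matched IDH1 knockdown line; 0% = DMSO-treated cells and -100% = media-only wells without cells; nearly all actives have a fitted effect of over 55% in size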
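750 cells/well, RPMI + 5% FBS; 2 h settle, compound pin-transfer, 48 h at 37 degrees C. CellTiter-Glo 10 min RT, luminescence. Normalized to DMSO and media-only wells.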
TDP1 cell noCPT – qHTS for Inhibitors of human tyrosyl-DNA phosphodiesterase 1 (TDP1): qHTS in cells in absence of CPT. DT40 Tdp1-/- hTDP1 cells, no CPT, ATP luminescence, 48 h. Potency, µM (top dose mostly 46.2 µM), without a hit: top-dose activity change, negative = growth inhibition, actives largely listed as inhibitors. hit rate 15% among 420,000; further: nearly all actives have a fitted effect of over 55% in size
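Readout: luminescence from CellTiter-Glo after 30 min in the dark at RT. Cells: DT40 Tdp1-/- with stable hTDP1, 400/well. Exposure: compounds alone, ≥48 hr, 37 °C.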
KB-V1 cytotox – qHTS assay for MDR1-selective chemotherapeutics: Primary screen using the drug-selected MDR subline cells KB-V1; KB-V1 MDR cells viability, CellTiter-Glo, 72 h; Potency, µM (titrated, usually from 46.1 µM), usual class: cytotoxic; hit rate 3.4% among 400,000; AID 1347076, 2019; further: nearly all actives have a fitted effect of over 60% in size
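KB-V1 MDR subline cells in DMEM (phenol-red free, 10% FBS) exposed to compounds in qHTS concentration series for 72 h at 37 degrees C. Viability read by CellTiter-Glo luminescence; concentration-effect curves fitted after normalization and correction.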
TDP1 cell CPT – qHTS for Inhibitors of human tyrosyl-DNA phosphodiesterase 1 (TDP1): qHTS in cells in presence of CPT. chicken DT40 Tdp1-/-;hTDP1 cells + 20 nM CPT, ATP luminescence, 48 h. Potency, µM (highest dose often 46.2 µM), for inactives: at the highest dose activity change, negative = growth inhibition, usual class: inhibitors. hit rate 12% among 420,000; further: nearly all actives have a fitted effect of over 55% in size
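Cell growth measured by CellTiter-Glo luminescence after a minimum 48 h, 37 C compound exposure with 20 nM CPT in Tdp1-knockout DT40 cells stably expressing hTDP1, seeded 400/well; qHTS titration format.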
KB-3-1 tox – qHTS assay for MDR1-selective chemotherapeutics: Primary screen using the parental adenocarcinoma cell KB-3-1; AID 1347075, 2019; hit rate 1.4% among 400,000; Potency, µM (top dose mostly 46.1 µM), usual class: cytotoxic; KB-3-1 viability, CellTiter-Glo ATP luminescence, 72 h; further: nearly all actives have a fitted effect of over 60% in size
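Using CellTiter-Glo luminescence, growth of non-resistant KB-3-1 adenocarcinoma cells is assessed 72 h after pin-tool compound addition at 37 °C. Normalized responses across the concentration series yield fitted curves.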
HT1080 IDH1KD tx – qHTS for induction of synthetic lethality in tumor cells producing 2HG: qHTS for the HT-1080-IDH1KD cell line | HT-1080 IDH1 knockdown viability, ATP luminescence, 48 h | Potency, µM (doses to about 46.1 µM), without a hit: top-dose activity, negative = toxicity, most hits filed as cytotoxic | hit rate 2% among 360,000 | AID 686971, 2013;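 further: 0% = DMSO wells and -100% = cell-free medium wells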
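HT-1080-IDH1KD cells (IDH1 knocked down), 750/well in RPMI with 5% FBS, treated with compound 48 h at 37 degrees C. Viability by CellTiter-Glo luminescence, normalised to DMSO and no-cell wells; concentration-response curves classed.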
* hit, by the source's call; i = inactive; ? = inconclusive; / = no result shown. A selection: hits, their analogues and other compounds. The true share with any hit is near 19%. The call rests on the fitted dose curve; in most records, active means well fitted curve in the direction sought with a large enough effect; inconclusive means small, poorly fitted or top-dose-only effect, or another doubt; inactive means no such curve, though single readings can be large; an effect the other way counts as inactive or inconclusive. Unless noted, on the % scale 0 is the no-effect control and ±100 the full control effect; potency means the concentration at half of the fitted maximal effect.

SMILES	HT1080-NT tox	TDP1 cell noCPT	KB-V1 cytotox	TDP1 cell CPT	KB-3-1 tox	HT1080 IDH1KD tx
COc1ccc(-c2ncccc2OC(=O)C23CC4CC(CC(C4)C2)C3)cc1	0%	23µM*	i	18µM*	i	-7%
O=C(OCC(=O)N1CCCCCC1)c1ccc(Cl)c(S(=O)(=O)N2CCCC2)c1	0%	?	i	23µM*	i	-16%
Brc1ccc2c(c1)OCCOCCOc1cc(Br)ccc1OCCOCCOCCO2	?	2.9µM*	2.3µM*	5.2µM*	?	18µM*
O=C(CNC(=O)c1ccccc1)N/N=C/c1ccc([N+](=O)[O-])o1	-26%	23µM*	i	9.2µM*	i	?
COc1ccc(N(CC(=O)Nc2ccc(C)cc2)S(=O)(=O)c2c(C)noc2C)cc1	-18%	?	i	?	i	-12%
c1ccc(-c2noc(-c3cccnc3NCc3ccco3)n2)cc1	/	-12%	i	?	i	/
COc1ccc(NC(=O)c2cc(-c3ccccc3Cl)on2)cc1OC	?	-3%	i	-5%	i	10%
O=C(Nc1ccc(S(=O)(=O)N2CCOCC2)cc1)c1ccc([N+](=O)[O-])cc1Cl	2%	?	i	?	i	-1%
CCCCSc1nc(-c2ccc(OC)cc2)ccc1C#N	/	/	?	/	i	/
CCOC(=O)c1oc2cc(O)c(CC)cc2c(=O)c1-c1cscn1	-10%	-16%	i	-6%	i	8%
CC(C)CN(C)Cc1c(C(=O)N2CCc3ccccc3C2)nc2ccc(Cl)cn12	?	21µM*	16µM*	18µM*	?	-29%
O=C(Cc1ccccc1)NNC(=O)Nc1ccc(Cl)c(Cl)c1	-15%	21µM*	i	16µM*	i	15µM*
CC1(c2ccc3c(c2)OCCO3)NC(=O)N(CC(=O)Nc2c(F)cccc2F)C1=O (stereo not drawn)	6%	22%	i	-1%	i	7%
COCCCNC(=O)c1csc([C@H]2C[C@H](O)[C@@H](CO)O2)n1	14%	5%	i	0%	i	13%
O=C(Nc1cccc(Cl)c1)N1Cc2ccccc2Oc2ncccc21	/	?	/	-9%	/	/
CC(=O)CC/C=C(\C)CC/C=C(\C)CC/C=C(\C)CCC=C(C)C	/	-16%	/	-13%	/	/
CCCNC(=O)C1(C)CCCN(Cc2ccccc2-c2ccccc2)C1 (stereo not drawn)	?	?	i	?	i	3%
CCNS(=O)(=O)c1ccc(CCC(=O)N2CCC(C)CC2)cc1	9%	4%	i	4%	i	4%
CN(NC(=O)Nc1ccccc1)c1cnn(C)c(=O)c1Cl	-13%	-56%	?	?	i	3%
C=CCc1cc(Cl)ccc1OCCCNC(C)CC (stereo not drawn)	?	15µM*	13µM*	16µM*	?	?
CCOc1ccc(C(C#N)N2CCOCC2)cc1OC (stereo not drawn)	4%	-3%	i	6%	i	3%
Cc1ccc(NCC(=O)N/N=C\c2ccc[nH]2)cc1	-1%	-15%	i	6%	?	-12%
Cc1ccc2c(c1)c(=O)c1ccccc1n2CCCC(=O)Nc1ccc(F)cc1F	/	?	i	-28%	i	/
O=C(Nc1cccc(S(=O)(=O)N2CCOCC2)c1)c1cnn2c(C(F)F)cc(-c3ccccc3)nc12	7%	?	i	?	i	9%
Cc1cc(CSC(=N)N)c(CSC(=N)N)cc1C	-5%	23µM*	i	?	i	1%
SMILES	HT1080-NT tox	TDP1 cell noCPT	KB-V1 cytotox	TDP1 cell CPT	KB-3-1 tox	HT1080 IDH1KD tx
CCN1CCCC(CO)(Cc2ccccc2)C1 (stereo not drawn)	-11%	-7%	?	5%	i	4%
COc1ccccc1NC(=O)CN1CCN(CC(=O)Nc2ccc(OC)c(OC)c2)CC1	8%	0%	i	-21%	i	-1%
COc1cccc(CN2CCC(n3nccc3NC(=O)CCCc3ccccc3)CC2)c1	?	?	i	?	i	-17%
Cc1cccc(S(=O)(=O)N2CCCc3ccccc32)c1	2%	?	i	26µM*	i	0%
CC(C)(C)C1CCc2c(sc(NC(=O)c3cc(-c4ccc(F)cc4)on3)c2C#N)C1 (stereo not drawn)	/	-7%	i	-12%	i	/
COc1ccc(C2=C(Nc3ccccc3)c3ccccc3C2=O)cc1	-2%	?	i	-12%	i	-10%
O=P(CCCCCCCCCP(=O)(c1ccccc1)c1ccccc1)(c1ccccc1)c1ccccc1	18µM*	8.2µM*	15µM*	7.3µM*	?	23µM*
COc1ccc(-n2nnnc2-c2cnc(N3CCCC3)nc2C(F)(F)F)cc1	-3%	9.2µM*	5.2µM*	8.2µM*	18µM*	-21%
CCn1cc(S(=O)(=O)Nc2cc(C)ccc2F)cn1	6%	10%	i	1%	i	9%
Cc1coc2c(C)c3oc(=O)c(CCC(=O)N[C@H](C(=O)O)C(C)C)c(C)c3cc12	-6%	-13%	i	9%	i	-1%
CCCc1nc2ccc(C)cn2c1Cc1cccc(Cl)c1	?	16µM*	i	?	i	?
COc1cc2c(cc1OC)C(c1cccs1)N(C(=O)c1cccnc1)CC2 (stereo not drawn)	-28%	2.9µM*	?	4.6µM*	5.8µM*	?
Cn1c(Cc2ccccc2)[n+](C)c2ccccc21	-10%	15µM*	i	?	?	-17%
C/C(O)=C\c1nc2ccccc2oc1=O	-6%	7.3µM*	i	10µM*	?	?

Bioassay records: PubChem BioAssay, National Center for Advancing Translational Sciences (NCATS)
